ANO1 block = mouse TMEM16A channel inhibition, primary screen | normalized B-score (activity score, 25-100; higher = stronger inhibition) at 10 µM | 1.2% of 310,000 active | HEK293 TMEM16A/YFP iodide influx fluorescence, ionomycin;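 active means ratio plate-corrected score three or more library SD toward inhibition, starting fluorescence score within five deviations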;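 further: score derived from kinetic fluorescence span divided by baseline fluorescence per well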
CHT inh = inhibitors of human choline transporter CHT; Q9GZV3; 0.86% of 310,000 active; CHT-expressing cells, membrane potential dye, choline response; stronger effect = lower value; B-score at 10 µM; AID 488975;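 active means B-score over 3 SD under the library average, and starting fluorescence ratio not unusually high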;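 further: choline stimulus applied at its EC90 after an EC20 pre-addition; B-score computed on integrated fluorescence ratio after choline addition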
PKA-R1A activ = activates the PKA-R1A holoenzyme complex | AID 504707 | PKA-R1A dissociation, Cy5-IP20 fluorescence polarization; scaled: DMSO 0%, 113 µM cGMP 100% | activation, % at 11.4 µM | P00514+P68181 | 0.083% of 340,000 active;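 active means percent activation above the mean of all tested compounds plus 3 SD, cut at about 19% in these data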;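 further: higher means more PKAc released from R1A so a rise in polarization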
CHT PAM = allosteric activators of human choline transporter CHT; CHT-expressing cells, membrane potential dye, choline EC20; stronger effect = higher value; LV-AA mutant CHT in HEK293 cells; B-score at 10 µM; AID 488977; 0.49% of 310,000 active; Q9GZV3;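 active means initial fluorescence not abnormally high and integrated response B-score, plate-corrected, over 3 SD above library mean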
PKA-R2B activ = activators of human PKA-R2B complex. P22694+P31323. PKA-R2B holoenzyme dissociation, Cy5-IP20 fluorescence polarization; R2B truncated from residue 108, S112A mutant; 0% DMSO only, 100% 113 µM cGMP. activation, % at 11.4 µM. 0.079% of 340,000 active;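 active means activation above a cutoff set at the mean over all compounds plus 3 SD, cut at about 18% in these data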;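 further: higher means more holoenzyme dissociation and a rise in polarization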
Target sequence (P31323 whole entry, looked up, other chains not shown, the tested form may be a part): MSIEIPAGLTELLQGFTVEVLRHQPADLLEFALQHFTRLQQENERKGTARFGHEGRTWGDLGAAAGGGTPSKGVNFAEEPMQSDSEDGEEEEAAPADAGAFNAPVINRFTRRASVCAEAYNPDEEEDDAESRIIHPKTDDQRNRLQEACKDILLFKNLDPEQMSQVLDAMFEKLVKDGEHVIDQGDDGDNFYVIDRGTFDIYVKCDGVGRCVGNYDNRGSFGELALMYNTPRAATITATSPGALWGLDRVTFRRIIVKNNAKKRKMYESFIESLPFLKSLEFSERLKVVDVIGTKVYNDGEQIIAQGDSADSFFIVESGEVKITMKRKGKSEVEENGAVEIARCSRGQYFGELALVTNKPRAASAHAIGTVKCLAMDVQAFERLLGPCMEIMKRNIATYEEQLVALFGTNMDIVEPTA
TMEM16A act = activators or potentiators of mouse TMEM16A chloride channel | Q8BHY3 | HEK293 TMEM16A/YFP-H148Q/I152L, iodide quench fluorescence; stronger effect = lower value | B-score at 10 µM | 0.3% of 340,000 active | AID 623877;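 active means fluorescence-ratio B-score plate-corrected deviation score at least 3 library SD below zero, with starting fluorescence score within 5 deviations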;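 further: channel opened by trigger with iodide after compound preincubation; score built on the fluorescence ratio of max minus min over baseline; more negative score means more quench and so TMEM16A activation or potentiation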
CHT act confirm = confirmation of human choline transporter (CHT) activators | 91% of 2,500 active | AID 504833 | CHT-expressing cells, membrane potential dye fluorescence (FDSS); % of choline EC20–EC90 response window; HEK293 expressing CHT LV-AA mutant; choline added at its EC20 | activation, % at 10 µM | shares compounds with CHT PAM;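 active means primary screen active, with duplicate mean activation above negative control mean plus 3 SD, cut at about 11% in these data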
HEK293 MP dye = activity in parental HEK293 cells lacking CHT. shares compounds with CHT PAM. membrane potential dye fluorescence (FDSS); measured after EC20 choline addition. ratio readout change at 10 µM, hits read low. 62% of 2,500 active;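 active means duplicate-averaged ratio beyond 3 SD from buffer wells, up or down, though filed actives are nearly all decreases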
An asterisk follows results filed as active; i = inactive; · = no result shown. A selection: hits, their analogues and other compounds. The true share with any hit is near 2.5%.

SMILES	ANO1 block	CHT inh	PKA-R1A activ	CHT PAM	PKA-R2B activ	TMEM16A act	CHT act confirm	HEK293 MP dye
Cc1ccccc1C=O	·	·	-7	·	-9	i	·	·
Cc1ccccc1/C=C/C1=NCCN1	i	i	-2	7.2*	15	i	40*	-38*
CC(=O)OCCCn1c(C)[n+](C)c2cc(Cl)c(Cl)cc21	i	i	-2	9.7*	6	i	67*	-62*
CCCCCCn1c(=O)c(-c2ccccc2)c(O)c2ccccc21	i	i	3	i	0	i	·	·
Nc1nc(N2CCN(C(=O)c3ccco3)CC2)nc2ccccc12	i	i	6	6.4*	5	i	57*	-58*
O=C1CN(C(=O)CNCc2cccc(Cl)c2)c2ccccc2N1	i	i	-7	i	3	i	·	·
CCCCC(c1nnnn1C1CCCC1)N1CCN(C2CCCC2)CC1 (configuration not stated)	i	i	6	6.6*	1	i	43*	i
CNC(=S)Nc1cc(S(=O)(=O)Nc2cc(Cl)ccc2Cl)ccc1N1CCCC1	i	i	2	i	-7	i	14*	i
Clc1ccc(-c2cn(-c3ccccc3)c3[n+]2CCS3)cc1	i	i	-4	i	-1	i	41*	-40*
CC1C(=O)N2CCCc3cc(S(=O)(=O)N(C)c4ccccc4)cc1c32 (configuration not stated)	i	i	-9	i	-9	i	·	·
COc1ccc(C(=O)OCC(N)=O)cc1[N+](=O)[O-]	i	i	-8	i	-22	i	·	·
O=C(Nc1ccc2nccnc2c1)c1cnccn1	i	i	-1	7.5*	-1	i	53*	-58*
O=C(NNC(=O)c1cc(Cl)ccc1[N+](=O)[O-])c1csc(N2CCOCC2)n1	i	i	5	i	2	i	·	·
COc1ccc2nc(C)cc(N3CCC(C(N)=O)CC3)c2c1	i	i	-7	7.2*	6	i	61*	-76*
CSc1ccc(CN2CCC(n3nccc3NC(=O)CCCc3ccccc3)CC2)cc1	i	i	-8	i	-6	i	·	·
CCOC(=O)C1=C(c2ccccc2)NC(=O)NC1c1ccc(O)c(Cl)c1 (configuration not stated)	i	i	-6	30*	-3	-11*	198*	i
C[C@H](O)[C@@H](C(=O)N1CCN(C(=O)OC(C)(C)C)CC1)n1cc(CCCCNC(=O)OC(C)(C)C)nn1	i	i	-4	i	-10	i	·	·
O=C(c1ccc(Cl)cc1)c1cc([N+](=O)[O-])ccc1N1CCOCC1	i	i	14	i	-2	i	50*	i
CCN1CCN(C(=O)CCn2c(=O)c3cccn3c3cccnc32)CC1	i	i	11	i	11	i	58*	-30*
CC[n+]1c(/C=C/c2ccc(OC(C)=O)c(OC)c2)ccc2ccccc21	i	i	-3	7.2*	4	i	45*	-74*
CCn1c(SCC(=O)Nc2nc(-c3ccccc3)cs2)nnc1-c1ccccc1	i	i	1	i	-15	i	·	·
CC(c1ccccc1)N1C(=O)c2ccc(C(=O)NCc3cccnc3)cc2C1=O (configuration not stated)	i	i	-1	i	-7	i	·	·
CC1CCN(c2ccccc2NC(=O)c2ccc(C#N)cc2F)CC1	i	i	·	i	·	i	·	·
O=C1C2C(C(=O)N1/N=C/c1cc([N+](=O)[O-])c(O)cc1O)C1C=CC2C12CC2 (configuration not stated)	i	i	2	i	-8	i	·	·
O=C1NCCN1CCN1C(=O)c2ccccc2NC1c1ccccc1 (configuration not stated)	i	i	-9	i	-13	i	·	·
SMILES	ANO1 block	CHT inh	PKA-R1A activ	CHT PAM	PKA-R2B activ	TMEM16A act	CHT act confirm	HEK293 MP dye
COc1ccccc1C(=O)NNC(=O)c1ccc2ccccc2c1O	·	·	2	·	-2	·	·	·
CCN(CC)S(=O)(=O)c1ccc(C(=O)NCC2CCCCC2)cc1	i	i	-4	i	-3	i	·	·
CCN1CCN(C(=S)Nc2ccc3nc(N4CCN(C)CC4)cc(C)c3c2)CC1	i	i	-4	6.9*	-4	i	41*	-34*
CCOC(=O)c1c(N)n(C2CC(C)(C)NC(C)(C)C2)c2nc3ccccc3nc12	i	i	-11	6.7*	-10	i	57*	-72*
COc1ccc(C(CNC(=O)c2cccc(S(=O)(=O)NCc3ccccc3)c2)N(C)C)cc1 (configuration not stated)	i	i	-9	i	-1	i	·	·
CCOC(=O)C1CCCN(C(=O)C2CCC(CNS(=O)(=O)c3ccc(NC(C)=O)cc3)CC2)C1 (configuration not stated)	i	i	5	i	15	i	6	i
Cc1ccc(NC(=O)CN2C(=O)NC3(CCCCCC3)C2=O)cc1Cl	·	·	0	·	-12	i	·	·
c1ccc(-c2nnc(-c3ccccn3)nc2NC2CCCCC2)cc1	i	i	-2	i	3	i	-4	i
CCOC(=O)c1c(NC(=O)c2ccco2)n(C2CCCCC2)c2nc3ccccc3nc12	i	i	-2	7.3*	1	i	42*	i
Cn1c(=O)c(=O)n(C)c2cc(S(=O)(=O)N3CCN(C4CCCCC4)CC3)ccc21	i	i	-8	13*	-9	i	106*	-50*
NC(=O)Nc1ccc(C(=O)OCC(=O)N2CCc3ccccc3C2)cc1	·	·	-7	·	-3	i	·	·
Nc1c2c(nc3c1CCC3)CCCC2	i	i	·	12*	·	·	44*	-70*

Source: PubChem (several laboratories)
